Hit rate of the full screen: of about 420,000 compounds, about 64,000 (15%) were called active. Roughly 27% stayed inconclusive and do not appear here. Calls follow the shape of the dose curve; as a rule, active = well fitted inhibition curve with a large enough effect; inconclusive = small, poorly fitted or top-dose-only effect; inactive = flat fitted curve, though single readings scatter. These entries were drawn from the full list. A call without a number means that no potency is given here.
Potency is read from the fitted curve at half-maximal effect.

The test in a line: qHTS for Inhibitors of human tyrosyl-DNA phosphodiesterase 1 (TDP1): qHTS in cells in absence of CPT. Also: nearly all actives have a fitted effect of over 55% in size. To be noted: DT40 Tdp1-/- hTDP1 cells, no CPT, ATP luminescence, 48 h; activity change, negative = growth inhibition: at 46.2 µM (top of the series). A digest of the protocol: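 No-CPT arm: Tdp1-/-;hTDP1 DT40 cells (400/well) plus compounds, incubated ≥48 hr at 37 °C. Readout CellTiter-Glo luminescence.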
In general terms: qHTS replaces the single test concentration by a dilution series.
For the compound `COc1ccc(NC(=O)CN2CCN(S(=O)(=O)c3ccc(F)cc3)CC2)cc1Cl`, the Potency result was “inactive”.
Take `CCOC(=O)c1ccc(NC(=O)c2c(NCc3ccccc3)[nH]c(=O)[nH]c2=O)cc1`: the Potency entry is “inactive”.
Take `O=C(CSc1n[nH]c(=O)n1-c1ccccc1)Nc1ccccc1C(F)(F)F`: the Potency result is “inactive”.
For `COCCn1c(C)cc(C(=O)COC(=O)/C=C/c2cccc(OC)c2)c1C`, the Potency entry was “inactive”.
As for `CN(Cc1ccccc1)c1ccc(-c2nc(-c3ccccc3)no2)cc1[N+](=O)[O-]`, the Potency result is “inactive”.
`CCN(CC)CCNC(=O)Cn1ncc2c3ccccc3n(Cc3ccccc3C)c2c1=O`: the Potency was 25.9 µM (active).
Take `CC1(C)CC(=O)C=C(N2CCOCC2)C1`: the Potency entry is “inactive”.
For the compound `O=C(Cn1c(=O)sc2ccccc21)Nc1nc2c(s1)CCCC2`, the Potency entry was “inactive”.
For `COc1ccc(CN2CCOC2=O)cc1OC` the value was “inactive”; for `COc1cc(C(=O)NCc2nnc(SCC(=O)Nc3nc4ccc(C)cc4s3)o2)cc(OC)c1OC`, 4.61 µM (active); for `O=C(Nc1ccc(Cl)cc1)c1csc([C@@H]2O[C@H](CO)[C@H](O)[C@H](O)[C@H]2O)n1`, “inactive”.
On to `CCC1CN(CCNC(=O)c2ccsc2)Cc2cc(OC)ccc2O1` (stereo not given), for which the Potency entry was “inactive”.
Turning to `CCn1cc(NC(=O)Nc2ccc(OC)c(OC)c2)c(C(N)=O)n1`, the Potency entry was “inactive”.
For `Cc1ccc(C(=O)Nc2cc3c(cc2N2CCCC2)n(C)c(=O)c(=O)n3C)cc1` the value was 20.6 µM (active).
For the compound `Cc1nn(-c2ncccn2)c2c1C(=O)CC(C)(C)C2Br` (stereo not given), the Potency was 20.6 µM (active).
With `COc1cc(N2C(=O)CSC2=S)cc(OC)c1OC`, the Potency entry is “inactive”.
As to `CC(C)c1cc(C(=O)O)n[nH]1`, the Potency result is “inactive”.
Take `O=C(O)c1ccc(-n2nc(-c3ccccc3)c3ccccc3c2=O)cc1`: the Potency result was “inactive”.
For the compound `COC(C[C@@H](O)[C@H](C)[C@H](O)COCc1ccccc1)OC`, the Potency entry was “inactive”.
Consider `CC(=O)CCS(=O)(=O)c1ccc(C)c(C)c1`, for which the Potency is 29.1 µM (active).
In the case of `Cc1ccc(NC(=O)c2csc3c2CCCC3)cc1`, the Potency result is “inactive”.
Take `O=c1c(F)cn(C2CCCO2)c(=O)n1Cc1ccccc1Cl` (stereo not given): the Potency entry is “inactive”.
The result for `CCOC(=O)c1sc(/N=C/C2=C(O)CC(C)(C)CC2=O)c(C(=O)OCC)c1C` reads “inactive”; that for `CCc1nc(SCC(=O)NNC(=O)c2ccc(C)cc2)c2ccccc2n1`, “inactive”; that for `CCOc1cc(-c2cc(-c3ccc(NC(C)=O)cc3)nc(N)c2C#N)ccc1O`, 20.6 µM (active).
The result for `COC(=O)c1ccc(S(=O)(=O)N2CCc3ccccc3C2)cc1` reads “inactive”; that for `O=C(O)c1cccc(S(=O)(=O)N2CC=C(c3ccccc3)CC2)c1`, “inactive”.
The result for `C=C(C)C1CC=C(CO)CC1` (stereo not given) reads “inactive”; that for `O=C(CNC(=O)c1ccco1)OCC(=O)c1ccccc1`, “inactive”; that for `CCCOc1ccc2c3c(c(=O)oc2c1OCCC)CCC3`, 23.1 µM (active).

Source of the values: PubChem BioAssay AID686978 (National Center for Advancing Translational Sciences (NCATS), 2013).
